Test results published in PubChem BioAssay.
Unmarked numbers belong to inactive results. The source made the active and inactive calls.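 The calls were made as follows, unless noted: active = mean inhibition over 43.08%, the solvent-only control mean plus 3 SD; inactive = the rest.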

Tests used:
[1] = molecular target: Nuclear receptor coactivator 3 (Homo sapiens) (UniProt Q9Y6Q9); assay: NCOA3 GAL4-fusion reporter inhibition – cell-based, luminescence, quadruplicate, confirmation (AID 588792); conditions: HEK293 GAL4-SRC3 luciferase reporter, at 3.6 µM, stronger effect = higher value;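 also: 0% = DMSO treated cells and 100% = gossypol at 36 µM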
[2] = test system: transactivating tegument protein VP16 (Human herpesvirus 1), Gal4-VP16 luciferase reporter; assay: repression of VP16-driven luciferase reporter – cell-based, luminescence, high throughput, counter-screen for SRC3 inhibitor project (AID 588794; in the data active = inhibition above about 30%); conditions: mammalian cells, at 3.6 µM, stronger effect = higher value

Nuclear receptor coactivator 3 (Homo sapiens), sequence (Q9Y6Q9 whole entry, looked up, the tested form may be a part): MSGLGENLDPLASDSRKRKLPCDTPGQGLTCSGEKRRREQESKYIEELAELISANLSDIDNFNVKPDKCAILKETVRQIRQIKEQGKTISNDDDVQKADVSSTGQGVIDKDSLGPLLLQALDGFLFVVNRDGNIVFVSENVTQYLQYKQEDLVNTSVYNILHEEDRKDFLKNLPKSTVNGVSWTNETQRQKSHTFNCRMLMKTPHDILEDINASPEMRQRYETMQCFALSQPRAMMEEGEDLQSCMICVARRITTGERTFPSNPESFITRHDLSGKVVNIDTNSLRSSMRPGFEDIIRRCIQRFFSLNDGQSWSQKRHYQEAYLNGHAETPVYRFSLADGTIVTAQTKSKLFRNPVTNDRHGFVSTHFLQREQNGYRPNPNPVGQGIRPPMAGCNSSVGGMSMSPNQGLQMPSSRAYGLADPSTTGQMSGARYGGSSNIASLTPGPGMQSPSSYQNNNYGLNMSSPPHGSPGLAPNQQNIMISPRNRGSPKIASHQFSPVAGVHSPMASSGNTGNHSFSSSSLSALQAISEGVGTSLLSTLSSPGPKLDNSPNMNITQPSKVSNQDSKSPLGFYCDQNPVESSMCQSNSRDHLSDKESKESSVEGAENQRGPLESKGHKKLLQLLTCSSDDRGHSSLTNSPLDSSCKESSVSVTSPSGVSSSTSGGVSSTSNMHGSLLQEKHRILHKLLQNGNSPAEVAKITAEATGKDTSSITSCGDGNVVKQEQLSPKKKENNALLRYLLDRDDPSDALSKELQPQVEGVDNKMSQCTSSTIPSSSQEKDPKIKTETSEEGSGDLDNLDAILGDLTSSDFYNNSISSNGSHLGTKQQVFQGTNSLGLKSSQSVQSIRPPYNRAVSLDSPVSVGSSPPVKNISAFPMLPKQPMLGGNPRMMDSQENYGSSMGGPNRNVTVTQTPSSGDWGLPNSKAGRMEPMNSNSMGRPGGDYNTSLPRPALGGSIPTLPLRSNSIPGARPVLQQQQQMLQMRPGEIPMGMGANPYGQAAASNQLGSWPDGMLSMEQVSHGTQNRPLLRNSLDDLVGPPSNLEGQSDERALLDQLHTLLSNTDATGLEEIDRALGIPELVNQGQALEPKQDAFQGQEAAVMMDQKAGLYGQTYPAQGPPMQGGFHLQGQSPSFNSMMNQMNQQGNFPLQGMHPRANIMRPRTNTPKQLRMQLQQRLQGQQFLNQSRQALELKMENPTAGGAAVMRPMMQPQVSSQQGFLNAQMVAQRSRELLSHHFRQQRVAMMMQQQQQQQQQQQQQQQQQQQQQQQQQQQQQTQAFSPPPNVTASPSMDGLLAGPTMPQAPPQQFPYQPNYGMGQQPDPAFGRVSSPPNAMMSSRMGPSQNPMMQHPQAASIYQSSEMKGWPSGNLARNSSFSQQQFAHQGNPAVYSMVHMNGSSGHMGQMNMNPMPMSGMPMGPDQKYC

| Structure (SMILES) | inhibition [1] | inhibition [2] |
| --- | --- | --- |
| O=C(NNC1=Nc2ccccc2SC1)c1ccc(Cl)cc1 | 24.6% | 5.18% |
| CCCc1[nH]nc2c1C(c1ccc(Br)s1)C(C#N)=C(N)O2 (centres undefined) | 8.21% | 25.7% |
| Cc1cc(Br)ccc1NC(=O)c1cnc(N2CCN(c3ccccn3)CC2)c2ccccc12 | 15.6% | 15.2% |
| COc1cccc(/C=N/NC(=O)C(C)n2nc(C)c([N+](=O)[O-])c2C)c1O (centres undefined) | 10.2% | 27.4% |
| C=CCN1CN(S(=O)(=O)c2cccs2)c2nc3ccccc3nc21 | -9.88% | 7.9% |
| CCCN1C(=O)c2ccccc2NC1c1ccc(Cl)c(Cl)c1 (centres undefined) | 17.8% | 22.1% |
| Cc1ccnc(OC(C(=O)O)C(OCc2ccccc2)(c2ccccc2)c2ccc(C(F)(F)F)cc2)n1 (centres undefined) | 8.84% | 12.4% |
| C#CCN(C[C@@H]1[C@@H](OC(=O)NCc2ccccc2F)[C@@H](OC(=O)NCc2ccccc2F)Cn2c(=O)ccc(=O)n21)S(=O)(=O)c1ccc(C)cc1 | -2.92% | 24.2% |
| O=C(Nc1ccc(S(=O)(=O)Nc2ccc(F)cc2)cc1)c1ccc(CN2CCOCC2)cc1 | 7.38% | 38.6% (active) |
| CCc1ccc(C(=O)COC(=O)c2cncc(Br)c2)cc1 | 10.2% | 7.77% |
| CC(C)C(=O)N1CCN(c2ccc(NC(=O)COc3ccccc3[N+](=O)[O-])cc2)CC1 | 12.7% | 28.6% |
| COc1ccc(S(=O)(=O)N2CCCCCC2)cc1C(=O)N(C)CC(=O)Nc1cc(C)ccc1C | 8.3% | 10.6% |
| COC(=O)c1ccc(NC(=O)Cn2c(-c3nonc3N)nc3ccccc32)cc1 | 17% | 3.85% |
| COc1ccc2c(=O)c3c(=O)n(CCc4ccccc4)c(C(C)C)nc3oc2c1 | 4.29% | 17.5% |
| COc1ccc(/C=C(\C#N)C(=O)OCC(=O)N(C)C2CCS(=O)(=O)C2)cc1 (centres undefined) | -1.8% | -11% |
| CC1CCc2c(sc(NC(=O)c3ccco3)c2C(=O)O)C1 (centres undefined) | 18.1% | 36.3% (active) |

| Structure (SMILES) | inhibition [1] | inhibition [2] |
| --- | --- | --- |
| N#Cc1c(NCc2ccccc2)ccnc1Cl | 27.5% | 15.9% |
| [O-]C(=C(C(=S)Nc1cccc2ccccc12)[n+]1ccccc1)c1ccc2c(c1)OCCO2 | 3.21% | -0.81% |
| O=C(CN1C(=O)C(=O)N(C2CCCC2)C1=O)Nc1ccccc1OC(F)F | 10.1% | -11.8% |
| O=C(NC(=S)Nc1cccc2cnccc12)c1ccccc1 | 51.4% (active) | 44.1% (active) |
| Fc1ccccc1-c1csc(=Nc2cccnc2)n1CCCn1ccnc1 | 37.4% | 25.1% |
| Cc1cc(C(=O)N2CCN(c3ccccn3)CC2)no1 | 4.36% | -9.5% |
| O=C(N/N=C/c1cc(Br)ccc1OC(=O)c1ccc(Br)cc1)c1ccncc1 | 20.5% | 28% |
| O=C(NCCCn1ccnc1)C(=O)NCc1ccc(Cl)cc1 | 20.3% | -1.8% |
| C/C(=N\NC(=O)c1cc(-c2cccnc2)nc2ccccc12)c1ccc(O)cc1O | 48.4% (active) | 29.9% (active) |
| COc1ccccc1NC(=O)Nc1nnc(Cc2ccccc2F)s1 | 5.82% | 20.4% |
| COc1ccc(-c2nc(CSCC(=O)NCc3ccco3)c(C)o2)cc1 | 42.1% | -11.2% |
| CC1(C)CC2(CC(c3ccccc3F)c3cc(Cl)c(O)cc3O2)NC(=S)N1 (centres undefined) | 16.6% | 6.57% |
| C/C(=N\NC(=O)c1c(C)nc2ccccn12)c1ccc(O)cc1O | 52.7% (active) | 55.2% (active) |
| NC(=S)NN=C(Cc1ccccc1)Cc1ccccc1 | 22.4% | 15.6% |
| CN1CCN(S(=O)(=O)c2ccc(Sc3nnnn3-c3ccccc3)c([N+](=O)[O-])c2)CC1 | 24.5% | 2.52% |
| CCN(C(=O)COC(=O)/C(=C/c1ccccc1)n1nnnc1C)C1CCCCC1 | 26.9% | 27% |
